ABHD5 PLIN5 PPI: ABHD5-PLIN5 interaction inhibitors, primary screen, cell lysate, split luciferase complementation, luminescence | Perilipin-5 (Homo sapiens) + 1-acylglycerol-3-phosphate O-acyltransferase ABHD5 (Homo … | Split G. princeps luciferase complementation, 4 h | inhibition, % at 4 µM | 360,000 compounds, 0.78% hits;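 active = inhibition above the mean inhibition across every tested compound plus 3 SD, cut at about 22% in these data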;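 note: 0% = DMSO only wells and the 100% control is not disclosed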
TLR9-MyD88 block: inhibitors of TLR9-MyD88 association in cells, primary screen, cell-based, CHO, BLA complementation, fluorescence | AID 504734, 2011 | Toll-like receptor 9 (Homo sapiens) + Myeloid differentiation primary response protein … | CCF4 FRET ratio | 340,000 compounds, 0.21% hits | inhibition, % at 4.98 µM;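 active = inhibition above the mean over all tested compounds plus 3 SD, cut at about 21% in these data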;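 note: 0% = DMSO only wells and 100% = clavulanate BLA inhibitor control wells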
Beta2AR agonist: beta2AR agonists driving receptor internalization, primary screen, cell-based, FAP fluorogen, flow cytometry. response, % (no concentration beside the values). Beta-2 adrenergic receptor (Homo sapiens), P07550. Am2.2-beta2AR cells. 340,000 compounds, 0.43% hits;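 active = response above a set limit, near 3 SD of response in nonfluorescent compounds, cut at about 42% in these data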
Granule exo inh: LAMP-1 surface exposure blockers, TALL-104 cells – cell-based, flow cytometry, MLPCN library, primary screen; TALL-104 LAMP-1 surface exposure; cells stimulated with thapsigargin and PMA; 360,000 compounds, 0.66% hits; AID 651702, 2012; inhibition, % at 10 µM;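 active = inhibition above about 55%, limit read from the data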
NOD2 RIPK2 PPI: NOD2-RIPK2 binding disruptors in cells, primary screen, fluorescence, CHO cells, BLA complementation; CCF4 ratio; inhibition, % at 4.98 µM; 360,000 compounds, 0.38% hits; AID 624267, 2012; in the data active = inhibition above about 21%;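 note: 0% = vehicle only and 100% = reference blocker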
Target sequence (O43353 whole entry, looked up): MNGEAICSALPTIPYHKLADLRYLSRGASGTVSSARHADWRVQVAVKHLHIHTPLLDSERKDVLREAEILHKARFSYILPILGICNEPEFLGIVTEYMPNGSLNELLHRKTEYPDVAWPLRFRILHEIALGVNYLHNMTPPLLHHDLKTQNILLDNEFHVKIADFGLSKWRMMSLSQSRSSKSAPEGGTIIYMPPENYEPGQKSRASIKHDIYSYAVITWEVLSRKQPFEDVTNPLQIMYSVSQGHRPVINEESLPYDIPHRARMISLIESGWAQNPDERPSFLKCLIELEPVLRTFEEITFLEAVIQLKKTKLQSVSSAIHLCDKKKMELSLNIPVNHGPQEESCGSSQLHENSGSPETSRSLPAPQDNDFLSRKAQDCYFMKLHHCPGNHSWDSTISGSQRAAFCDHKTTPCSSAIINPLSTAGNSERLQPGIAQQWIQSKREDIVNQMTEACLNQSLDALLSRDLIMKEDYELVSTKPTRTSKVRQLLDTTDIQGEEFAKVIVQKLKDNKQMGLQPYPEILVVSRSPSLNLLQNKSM
TLR4-MyD88 BLA: inhibitors of TLR4-MyD88 association in cells, primary screen, cell-based, HeLa CL3-4, BLA complementation, FRET ratio | Toll-like receptor 4 (Homo sapiens) + Myeloid differentiation primary response protein … | HeLa CL3-4 TLR4/MyD88 BLA complementation | inhibition, % at 8.4 µM | 200,000 compounds, 0.18% hits; in the data active = inhibition above about 25%;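 note: 0% = vehicle and 100% = reference inhibitor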
An asterisk follows results filed as active; x = no result given; ! = not confirmed by another sample. An excerpt weighted towards active compounds, which were near 2% of everything screened.

SMILES | ABHD5 PLIN5 PPI | TLR9-MyD88 block | Beta2AR agonist | Granule exo inh | NOD2 RIPK2 PPI | TLR4-MyD88 BLA
Cc1ccc2nc(/C(C#N)=C/c3ccc(-c4ccccc4C(=O)O)o3)[nH]c2c1 | -3.2 | 1.6 | 2.9 | 7.9 | 9.5 | x
CNC(=O)/C(C#N)=C/c1c(N(Cc2ccccc2)Cc2ccccc2)nc2c(C)cccn2c1=O | 7.2 | -7.4 | 60.5* | 2.5 | 1.7 | 2.0
CCCCOc1ccc(C(=O)NCCN2CCC(n3c(=O)[nH]c4ccccc43)CC2)cc1 | 11.0 | x | x | 17.8 | -15.3 | x
Cc1cn([C@H]2C[C@H](O)[C@@H](/C=C/C(=O)NCCN3CCOCC3)O2)c(=O)[nH]c1=O | -1.5 | x | x | -0.9 | 1.4 | x
Cc1oc(-c2ccc3c(c2)OCCO3)cc1C(=O)NCC(=O)O | 22.1* | -5.5 | -0.2 | 12.4 | -5.4 | 8.1
COc1ccc(COc2cc(-c3cccc(OC)c3)nc3ccc(NC(C)=O)cc23)cc1 | -2.3 | -1.4 | 7.2 | 25.1 | 3.7 | -8.9
CN(C)CCCN(Cc1ccccc1)C(=S)Nc1cccc(C(F)(F)F)c1 | 8.8 | -4.8 | 16.7 | 13.2 | 1.5 | -9.5
C=Cc1c(C)c2cc3[nH]c(cc4nc(cc5nc(cc1[nH]2)C(C)=C5CCC(=O)O)C(CCC(=O)O)=C4C)c(C)c3C=C | 5.5 | -5.7 | 45.4*! | 7.9 | -0.9 | x
CCOc1ccc(-c2nnc(NC(=O)C3CCCC3)o2)cc1 | -1.5 | 5.9 | -4.1 | -21.0 | -8.5 | x
C[C@@H](NCCCn1ccc(NC(=O)OCc2ccccc2)nc1=O)c1cccc2ccccc12 | 4.0 | 4.0 | 44.1* | 2.5 | 6.6 | x
Nc1nonc1-n1nnc(C(=O)N/N=C/c2cccnc2)c1CSc1ccc(Cl)cc1 | -4.4 | 3.3 | -27.6 | 61.9* | -11.2 | x
O=C(O)CCc1ccc(-c2cccs2)o1 | 70.0* | 6.1 | 1.6 | 5.1 | -12.3 | -5.8
CN(C)c1nc(=NCc2cccs2)ss1 | 77.8* | 3.0 | -11.5 | 65.4* | 0.9 | x
CCOc1ccc(-n2c3nc4ccccc4nc3c3c(=O)n(Cc4ccco4)cnc32)cc1 | x | x | x | x | x | -3.9
CCOC(=O)Cn1nnnc1CN(Cc1ccc(OC)cc1)Cc1cc2cc(C)ccc2[nH]c1=O | 2.7 | -4.4 | 38.6 | 1.6 | -9.0 | -4.8
Cc1cc(C)cc(-n2c3nc4ccccc4nc3c3c(=O)n(Cc4ccco4)cnc32)c1 | 59.9* | -5.4 | -4.6 | -4.9 | 5.7 | 13.3
CN(c1ccccc1)S(=O)(=O)c1cccc(NS(=O)(=O)c2cccc(C(=O)O)c2)c1 | 22.0* | -11.8 | 1.9 | 10.2 | -0.7 | x
O=c1[nH]c(=S)[nH]c2c1[C@H](CCc1cccc(Cl)c1)O[C@H](C1CCCC1)C2 | -18.9 | x | x | 7.4 | -14.1 | x
CC(=O)Nc1cc(-c2ccc(N)nc2)cn2c(-c3cccc(C(F)(F)F)c3)cnc12 | 16.6 | x | x | 1.7 | 5.2 | x
CN(C)CCCNC(=O)C[C@H]1C[C@H](C(=O)N2CCCCC2)[C@@]2(CCc3ccccc3)c3[nH]c4cc(-c5ccco5)ccc4c3CCN2C1=O | 22.1* | -5.3 | 31.2 | 12.0 | 1.6 | x
COC1=CC(=O)c2nc(Cl)ccc2C1=O | 17.6 | x | x | 85.8* | -1.5 | x
Cc1nn(-c2ccc(Cl)cc2)c(=O)c2ccccc12 | 0.2 | 8.4 | 0.4 | -0.3 | -7.0 | 9.1
CCOC(=O)C1=C(O)c2ccccc2C(=O)/C1=C\c1ccc(C)cc1 | 20.5 | -3.8 | -906.6 | 96.8* | 10.8 | 5.1
COc1cccc(C(=O)C(C#N)=C(SC)SC)c1 | 7.8 | -4.9 | 21.4 | 70.2* | -5.4 | x
CC1=NN(C(N)=S)C(=O)C1N=Nc1ccc(O)cc1 (configuration not stated) | 2.6 | 3.5 | 12.5 | -1.1 | -7.2 | 10.2
SMILES | ABHD5 PLIN5 PPI | TLR9-MyD88 block | Beta2AR agonist | Granule exo inh | NOD2 RIPK2 PPI | TLR4-MyD88 BLA
CN(C)Cc1c(C(=O)N/N=C/c2ccccc2OCc2c(F)cccc2Cl)nnn1-c1nonc1N | -2.6 | 9.8 | 8.2 | 94.8* | 4.8 | x
O=C(/C=C/c1cc[n+](CC(=O)c2ccc3cccc4c3c2CC4)cc1)c1ccc2cccc3c2c1CC3 | 23.0* | -10.2 | 73.8* | 70.5* | -9.4 | x
CC(C)Cc1ccc(S(=O)(=O)N2CCOCC2)cc1 | -2.5 | -5.2 | -2.4 | -4.8 | -7.4 | -7.2
Cc1cc(C)nc(NS(=O)(=O)c2ccc(NC(=O)c3ccco3)cc2)n1 | 2.0 | 0.7 | -5.7 | 2.6 | 0.4 | -5.1
CN1C(=O)C(Cl)(Cl)C(=O)c2ccccc21 | 88.1* | -1.8 | 0.3 | -1.6 | -9.8 | 5.6
Cc1c(N=C2C=C(Br)C(=O)C(Br)=C2)c(=O)n(-c2ccccc2)n1C | -17.7 | -3.2 | 0.8 | 6.7 | -4.1 | -8.6
COc1ccccc1NC1=C(NC(C)=O)C(=O)c2ccccc2C1=O | 5.6 | -10.3 | 5.7 | 90.2* | -13.4 | -6.3
CCOC(=O)C(=N/O)/C(C)=N/NC(=O)C(=O)Nc1cc(Cl)ccc1Cl | -5.7 | 5.2 | 1.8 | 77.9* | 2.3 | x
NC(N)=N/N=C(\N=Nc1ccccc1)c1ccc(Cl)cc1 | -4.1 | 8.3 | 16.4 | 56.3* | 4.1 | x
COc1cc(NC(=O)Cn2ncc3c2-c2ccccc2OC3)cc(OC)c1OC | 0.8 | 0.4 | 4.1 | -1.9 | 30.3* | 0.2
CC(=O)Nc1ccc(C2=NNC(=Nc3cccc(S(=O)(=O)N(C)C)c3)SC2)cc1 | 58.2* | -9.5 | -3.4 | 1.3 | -3.6 | 0.6
O=C(NNc1ccc(Cl)cc1)c1c(F)cccc1Cl | 0.8 | -10.9 | -7.0 | -2.1 | -16.0 | x
Cn1cc(CNCc2cn(C)nc2-c2ccc(C3CCCCC3)cc2)cn1 | 22.2* | -1.4 | 27.5 | 6.5 | -6.5 | -4.8
CN(C)S(=O)(=O)c1cccc(N=C2NN=C(c3ccccc3)CS2)c1 | x | x | x | x | x | -7.6
COc1ccc(/C=C/C(=O)c2ccc(OC)cc2OC)cc1 | 0.0 | -7.4 | -7.2 | 2.7 | 9.8 | 4.6

High-throughput results deposited in PubChem by several laboratories.
